Assay results from PubChem BioAssay.
Inconclusive results are not listed. The source made the active and inactive calls.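 The calls were made as follows, unless noted: active = efflux inhibition above 0.42, the validation set average plus 4 SD; inconclusive = no clear call, values can overlap the other calls; inactive = the rest.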

Columns and labels:
[1] = rapamycin-like changes in RPL19A-GFP expression – cell-based, S. cerevisiae, multiplex flow cytometry, primary screen (AID 1862; in the data active = percent of DMSO control GFP below about 86%;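 also: lower values mimic rapamycin by blocking the RPL19A rise seen in DMSO cells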); settings: S. cerevisiae RPL19A-GFP strain, flow cytometry fluorescence, 3 h; at 10 µM; stronger effect = lower value
[2] = TOR pathway GLN3 branch reporter MEP2-GFP changes – S. cerevisiae, multiplex flow cytometry, primary screen (AID 1867;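 active = GFP response, as percent of the DMSO control, above the screen-wide mean plus 3 SD, about 139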;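 also: median GFP channel fluorescence of barcode-gated MEP2-GFP cells measured by flow cytometry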); settings: S. cerevisiae MEP2-GFP strain, 3 h, at 10 µM, stronger effect = higher value, 100% means same as DMSO wells
[3] = TOR pathway RTG branch CIT2 reporter changes – S. cerevisiae, GFP fusion, multiplex flow cytometry, primary screen (AID 1870;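 active = percent response above a set limit, the screen-wide mean plus 3 SD, cut at about 130% in these data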;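 also: barcoded CIT2-GFP strain pooled with four other GFP strains with rapamycin as positive control; median GFP fluorescence per well over plate mean of DMSO wells so 100% = DMSO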); settings: S. cerevisiae CIT2-GFP expression, 3 h, at 10 µM, stronger effect = higher value
[4] = TOR pathway LAP4-GFP level changes – S. cerevisiae, multiplex flow cytometry, primary screen (AID 1873;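 active = GFP signal, as percent of the solvent control, above the screen mean plus 3 SD, about 149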); settings: S. cerevisiae LAP4-GFP expression, 3 h, at 10 µM, stronger effect = higher value
[5] = yeast AGP1-GFP level changes, GLN3 branch – cell-based, multiplex flow cytometry, S. cerevisiae, primary screen (AID 1887;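 active = GFP signal above the screen-wide mean plus 3 SD, that is over about 124.5% of the solvent control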;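 also: AGP1-GFP fusion strain of S. cerevisiae within a five-strain barcoded multiplex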); settings: 3 h, at 10 µM, stronger effect = higher value
[6] = reduced mouse 2C T cell binding to pMHC/ICAM-1 vesicles – MLPCN validation set, flow cytometry, LFA-1/ICAM-1 modulator project, pilot screen (AID 2523;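 active = response below a set limit, under 55% cells CD8-positive and vesicle-bound, and CD8 cells' 90th-percentile brightness under 279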;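 as to vesicle binding response: mean PE anti-B7-1 fluorescence of CD8+ cells relative to row control; 100% = QL9-loaded vesicles with DMSO vehicle in the same plate row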); settings: 2C mouse CD8+ T cells, at 7 µM, stronger effect = lower value; double positive events: measured here: CD8+/vesicle+ event percentage
[7] = target: Integrin beta-1 (Homo sapiens) + Integrin alpha-4 (Homo sapiens) (UniProt P13612+P05556); assay: alpha4beta1 integrin LIBS antibody binding reduction – U937 cells, HUTS-21 mAb, flow cytometry, validation set, VLA-4 allosteric modulator project, pilot screen (AID 2674;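 active = inhibition above 50%, about 3 SD of the validation set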;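 also: antibody binding induced by the VLA-4 ligand LDV present at three times its Kd; 0% = LDV ligand with antibody and no compound and 100% = antibody without LDV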); settings: HUTS-21 LIBS mAb binding, at 6.7 µM, stronger effect = higher value, binding induced by LDV ligand
Chain of Integrin beta-1 (Homo sapiens) + Integrin alpha-4 (Homo sapiens) (P05556 whole entry, looked up): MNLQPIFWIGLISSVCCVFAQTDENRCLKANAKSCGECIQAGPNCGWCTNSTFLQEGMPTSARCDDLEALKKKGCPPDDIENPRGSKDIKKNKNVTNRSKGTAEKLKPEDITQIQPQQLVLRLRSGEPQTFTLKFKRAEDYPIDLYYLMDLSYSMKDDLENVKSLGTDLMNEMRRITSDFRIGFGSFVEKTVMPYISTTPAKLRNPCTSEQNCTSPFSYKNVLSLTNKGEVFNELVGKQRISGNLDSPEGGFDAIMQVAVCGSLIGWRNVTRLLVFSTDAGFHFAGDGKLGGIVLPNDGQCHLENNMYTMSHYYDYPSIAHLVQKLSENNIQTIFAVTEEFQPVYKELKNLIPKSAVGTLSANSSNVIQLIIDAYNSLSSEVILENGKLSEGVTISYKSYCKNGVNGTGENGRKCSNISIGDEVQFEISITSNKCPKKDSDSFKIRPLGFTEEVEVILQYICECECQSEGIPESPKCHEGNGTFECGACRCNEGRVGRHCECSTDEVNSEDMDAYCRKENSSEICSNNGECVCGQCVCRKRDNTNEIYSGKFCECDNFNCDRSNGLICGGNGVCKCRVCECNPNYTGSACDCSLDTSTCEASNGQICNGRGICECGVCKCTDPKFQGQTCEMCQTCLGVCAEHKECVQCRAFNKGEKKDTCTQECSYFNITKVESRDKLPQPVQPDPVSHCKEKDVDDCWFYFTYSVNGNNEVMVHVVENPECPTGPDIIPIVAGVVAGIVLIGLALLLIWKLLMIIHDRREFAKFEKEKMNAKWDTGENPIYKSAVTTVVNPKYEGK
Chain of Integrin beta-1 (Homo sapiens) + Integrin alpha-4 (Homo sapiens) (P13612 whole entry, looked up): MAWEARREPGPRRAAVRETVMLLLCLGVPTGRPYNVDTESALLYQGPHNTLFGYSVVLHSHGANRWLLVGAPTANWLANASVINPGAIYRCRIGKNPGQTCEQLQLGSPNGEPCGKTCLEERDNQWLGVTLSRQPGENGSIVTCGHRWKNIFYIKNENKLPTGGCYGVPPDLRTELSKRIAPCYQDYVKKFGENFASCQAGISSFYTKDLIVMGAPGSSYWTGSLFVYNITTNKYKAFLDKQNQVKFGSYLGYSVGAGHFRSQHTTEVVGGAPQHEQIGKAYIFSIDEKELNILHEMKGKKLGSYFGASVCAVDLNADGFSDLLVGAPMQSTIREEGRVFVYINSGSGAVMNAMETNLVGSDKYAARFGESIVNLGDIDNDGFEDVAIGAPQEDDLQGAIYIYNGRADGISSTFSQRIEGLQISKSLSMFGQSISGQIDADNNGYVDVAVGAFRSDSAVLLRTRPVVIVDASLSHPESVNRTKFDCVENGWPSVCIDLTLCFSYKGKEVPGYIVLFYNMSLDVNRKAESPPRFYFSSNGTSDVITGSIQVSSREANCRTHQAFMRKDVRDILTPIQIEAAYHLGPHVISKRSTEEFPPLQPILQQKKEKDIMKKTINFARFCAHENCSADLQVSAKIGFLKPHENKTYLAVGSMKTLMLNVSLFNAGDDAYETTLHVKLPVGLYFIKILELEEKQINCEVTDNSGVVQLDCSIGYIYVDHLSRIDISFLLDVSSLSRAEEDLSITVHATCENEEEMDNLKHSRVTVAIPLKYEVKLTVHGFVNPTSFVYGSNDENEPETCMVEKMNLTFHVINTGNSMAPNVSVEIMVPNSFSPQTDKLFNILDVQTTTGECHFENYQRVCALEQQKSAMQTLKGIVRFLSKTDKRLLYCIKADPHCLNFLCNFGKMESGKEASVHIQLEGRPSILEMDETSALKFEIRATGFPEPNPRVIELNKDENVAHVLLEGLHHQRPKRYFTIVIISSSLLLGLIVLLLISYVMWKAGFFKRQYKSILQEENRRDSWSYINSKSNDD

[8] = calorie-restriction mimetic ROS inhibitors, yeast – validation compound set, pilot screen (AID 2706;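 active = superoxide response below 65% of plate, a cut near 3 SD across the whole screen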;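 also: yeast exposed to compound for one week at 30 degrees C before staining; 100% = mean of all compound wells on the same plate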); settings: S. cerevisiae aging, superoxide DHE fluorescence; at 10 µM; stronger effect = lower value
[9] = target: Beta-adrenergic receptor kinase 1 (Homo sapiens) (UniProt P25098); assay: GRK2 binders displacing RNA aptamer, biochemical, validation, human GRK2, bead flow cytometry (AID 488806;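 active = aptamer binding inhibition above 30%, about 3 SD of noise from non-fluorescent compounds; inactive = inhibition at or below 30%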); settings: bead-bound GRK2, FAM-aptamer displacement, at 10 µM, stronger effect = higher value
Chain of Beta-adrenergic receptor kinase 1 (Homo sapiens) (P25098 whole entry, looked up): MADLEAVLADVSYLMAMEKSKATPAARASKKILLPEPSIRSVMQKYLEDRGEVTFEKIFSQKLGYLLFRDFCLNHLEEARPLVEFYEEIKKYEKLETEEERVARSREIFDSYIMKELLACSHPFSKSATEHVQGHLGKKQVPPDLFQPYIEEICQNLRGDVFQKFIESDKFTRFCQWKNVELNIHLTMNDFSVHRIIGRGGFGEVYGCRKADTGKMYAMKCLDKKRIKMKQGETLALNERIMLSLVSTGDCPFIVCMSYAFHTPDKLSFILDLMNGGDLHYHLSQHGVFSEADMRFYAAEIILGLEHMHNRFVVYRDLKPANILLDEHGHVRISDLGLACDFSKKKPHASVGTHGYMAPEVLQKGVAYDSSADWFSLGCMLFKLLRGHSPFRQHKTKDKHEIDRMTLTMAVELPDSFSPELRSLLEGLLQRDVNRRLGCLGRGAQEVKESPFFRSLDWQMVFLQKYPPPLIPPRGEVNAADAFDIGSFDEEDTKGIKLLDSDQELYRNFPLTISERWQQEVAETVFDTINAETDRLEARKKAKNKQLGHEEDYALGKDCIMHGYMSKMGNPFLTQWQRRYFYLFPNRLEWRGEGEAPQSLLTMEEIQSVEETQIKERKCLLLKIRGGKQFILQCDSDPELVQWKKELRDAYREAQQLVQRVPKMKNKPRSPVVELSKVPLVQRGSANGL

[10] = target: Beta-2 adrenergic receptor (Homo sapiens) (UniProt P07550); assay: agonist-induced loss of surface beta2AR – cell-based, FAP fluorogen, flow cytometry, validation set, pilot screen (AID 504459;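 active = percent response above 42, roughly 3 SD of non-fluorescent test compounds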;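 also: agonist-driven loss of surface beta2AR via internalization measured by FAP dye flow cytometry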); settings: Am2.2-beta2AR cells, at 10 µM, stronger effect = higher value
Chain of Beta-2 adrenergic receptor (Homo sapiens) (P07550 whole entry, looked up): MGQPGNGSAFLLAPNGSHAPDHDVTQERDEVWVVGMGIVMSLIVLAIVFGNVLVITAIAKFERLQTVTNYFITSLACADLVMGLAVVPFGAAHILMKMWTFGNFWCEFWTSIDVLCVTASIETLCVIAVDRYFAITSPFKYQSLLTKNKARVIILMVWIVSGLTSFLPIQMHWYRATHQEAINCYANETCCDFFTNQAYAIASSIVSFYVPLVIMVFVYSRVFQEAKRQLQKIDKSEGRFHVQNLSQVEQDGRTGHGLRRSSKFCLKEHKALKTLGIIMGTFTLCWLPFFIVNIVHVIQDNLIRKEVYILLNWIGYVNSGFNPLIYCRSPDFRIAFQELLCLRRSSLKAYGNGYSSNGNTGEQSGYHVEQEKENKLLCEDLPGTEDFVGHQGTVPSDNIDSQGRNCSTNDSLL

[11] = target: AP-2 complex subunit beta (Homo sapiens) (UniProt P63010); assay: beta-arrestin/AP2 interaction blockers – biochemical, validation set, GST-AP2 beads, flow cytometry, pilot screen (AID 504541;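 active = inhibition above 54%, about 3 SD of non-fluorescent compounds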;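 also: AP2 carries R879A mutation and is captured from E. coli lysate; bead-bound FITC arrestin peptide fluorescence measuring arrestin peptide binding to AP2; 0% = DMSO wells and 100% = excess unlabeled arrestin peptide control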); settings: FITC arrestin peptide, at 10 µM, stronger effect = higher value, AP2 beta2 appendage fragment, R879A mutant
Chain of AP-2 complex subunit beta (Homo sapiens) (P63010 whole entry, looked up, the tested form may be a part, one chain of several): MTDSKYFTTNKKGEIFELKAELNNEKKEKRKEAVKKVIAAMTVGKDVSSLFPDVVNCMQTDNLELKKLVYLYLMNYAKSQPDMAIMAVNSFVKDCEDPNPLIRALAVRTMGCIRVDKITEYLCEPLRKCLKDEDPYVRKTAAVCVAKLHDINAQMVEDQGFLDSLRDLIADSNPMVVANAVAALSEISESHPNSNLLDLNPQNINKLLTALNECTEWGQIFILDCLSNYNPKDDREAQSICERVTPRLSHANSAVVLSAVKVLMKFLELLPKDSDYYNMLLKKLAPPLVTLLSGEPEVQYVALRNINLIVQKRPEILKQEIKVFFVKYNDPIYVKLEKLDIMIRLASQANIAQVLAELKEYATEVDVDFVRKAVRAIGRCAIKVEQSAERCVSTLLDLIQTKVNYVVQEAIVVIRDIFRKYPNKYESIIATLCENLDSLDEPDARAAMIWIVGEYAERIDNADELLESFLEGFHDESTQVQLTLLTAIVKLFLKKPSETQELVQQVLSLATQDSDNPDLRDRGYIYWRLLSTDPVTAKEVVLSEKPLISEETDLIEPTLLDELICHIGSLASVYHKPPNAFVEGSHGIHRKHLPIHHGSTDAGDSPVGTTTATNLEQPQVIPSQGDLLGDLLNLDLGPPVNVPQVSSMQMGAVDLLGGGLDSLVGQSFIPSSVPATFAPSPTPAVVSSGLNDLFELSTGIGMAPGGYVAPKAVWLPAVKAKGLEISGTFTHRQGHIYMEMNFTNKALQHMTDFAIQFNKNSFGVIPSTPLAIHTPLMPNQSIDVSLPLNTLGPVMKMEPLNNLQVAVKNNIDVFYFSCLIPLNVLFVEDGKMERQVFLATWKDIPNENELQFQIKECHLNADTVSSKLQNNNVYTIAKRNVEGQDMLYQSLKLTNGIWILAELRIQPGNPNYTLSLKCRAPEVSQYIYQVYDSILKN

[12] = cytosolic pH regulators acting via V-ATPase – S. cerevisiae, pHLuorin, HTS validation (AID 504600; in the data active = response above about 15%;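 also: plate controls were DMSO for no effect and reference compound for full effect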); settings: V-ATPase proton transport, at 10 µM, stronger effect = higher value
[13] = test system: anti-desmoglein-3 scFv antibody binding to human DSG3; assay: blockers of pathogenic pemphigus antibody–desmoglein-3 binding – biochemical, validation compound set, bead-based, flow cytometry, pilot screen (AID 588368;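 active = binding below the plate cutoff, the plate median minus 3 SD, with a reading above zero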;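 also: signal is the median channel fluorescence of bead-bound GFP antibody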); settings: Protein G beads, DSG3-Fc, scFv-GFP binding, at 10 µM, stronger effect = lower value
[14] = Nile Red efflux blockade in pump-expressing yeast – validation compound set, multiplex, phenotypic, pilot screen (AID 588506);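 also: Nile Red retained in cells so higher fluorescence means more efflux inhibition; 0 = negative control wells and 1 = enniatin B 25 µM full block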; settings: S. cerevisiae pump-expressing triplex, Nile Red efflux flow cytometry; at 10 µM; stronger effect = higher value; the pumps come from Candida albicans
[15] = target: ATP-binding cassette sub-family B member 6 (Homo sapiens) (UniProt Q9NP58); assay: blockers of ABCB6-driven porphyrin uptake – K562-ABCB6 cells, flow cytometry, validation set, pilot screen (AID 588550;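 active = inhibition above the screen-wide mean plus 3 SD, about 51%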;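 also: 0% = DMSO wells and 100% = benzethonium chloride 70 µM positive control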); settings: K562-ABCB6 porphyrin accumulation, 1 h, at 10 µM, stronger effect = higher value
Chain of ATP-binding cassette sub-family B member 6 (Homo sapiens) (Q9NP58 whole entry, looked up): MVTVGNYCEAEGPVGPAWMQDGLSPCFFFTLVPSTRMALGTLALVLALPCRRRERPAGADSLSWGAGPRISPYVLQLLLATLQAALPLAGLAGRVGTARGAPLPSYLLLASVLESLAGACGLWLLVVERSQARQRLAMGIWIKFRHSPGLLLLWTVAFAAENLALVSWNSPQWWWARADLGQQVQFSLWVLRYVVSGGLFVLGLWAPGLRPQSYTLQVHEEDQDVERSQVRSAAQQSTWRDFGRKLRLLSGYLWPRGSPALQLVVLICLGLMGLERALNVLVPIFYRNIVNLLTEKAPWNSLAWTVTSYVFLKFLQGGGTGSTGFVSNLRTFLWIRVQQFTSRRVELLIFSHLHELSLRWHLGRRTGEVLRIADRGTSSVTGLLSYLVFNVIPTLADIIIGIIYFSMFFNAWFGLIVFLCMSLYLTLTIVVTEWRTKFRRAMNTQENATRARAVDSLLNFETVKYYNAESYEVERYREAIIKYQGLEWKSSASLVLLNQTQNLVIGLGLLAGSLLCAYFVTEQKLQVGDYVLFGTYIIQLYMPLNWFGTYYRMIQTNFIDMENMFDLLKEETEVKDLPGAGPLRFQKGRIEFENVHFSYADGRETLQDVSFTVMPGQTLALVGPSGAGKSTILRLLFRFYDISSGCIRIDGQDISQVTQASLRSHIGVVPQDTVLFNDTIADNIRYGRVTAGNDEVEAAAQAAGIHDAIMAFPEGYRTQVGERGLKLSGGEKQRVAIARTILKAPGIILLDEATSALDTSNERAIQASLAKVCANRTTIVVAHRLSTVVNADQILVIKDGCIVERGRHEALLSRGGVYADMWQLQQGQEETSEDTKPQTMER

[16] = AML differentiation inducers, ER-HoxA9 marrow cells – cell-based, GFP/MAC1 double positive, flow cytometry, validation set, primary screen (AID 588685;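 active = differentiation response of at least 50%, scaled between solvent and reference control, from cells with both markers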;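 also: compound exposure lasts four days before antibody staining and flow analysis; 0% = DMSO wells and 100% = 5 µM fulvestrant positive control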); settings: stronger effect = higher value, normalized: vehicle 0, fulvestrant 100

COCCCNc1nc2c([nH]1)c(=O)[nH]c(=O)n2C
inactive: percent of DMSO control GFP [1] 104% | GFP response vs DMSO [2] 99.6% | percent response of DMSO control [3] 105% | GFP response vs DMSO [4] 112% | GFP response, % of DMSO [5] 114% | vesicle binding response [6] 156% | inhibition [7] 9.95% | superoxide response (% of plate) [8] 94.3% | aptamer binding inhibition [9] 4% | response [10] -17.8% | inhibition [11] 13.3% | response [12] 6.45% | binding (% of control) [13] 98.5% | efflux inhibition (fraction of control) [14] -0.17 | inhibition [15] 6% | differentiation response [16] -5.97%
63.1%: double positive events [6]

CCC[C@@H]1C[C@@H](C(=O)N[C@H]([C@@H](C)O)[C@H]2O[C@H](SC)[C@H](O)[C@@H](O)C2O)N(C)C1 (stereo not given in full)
66.2%: double positive events [6]
inactive: percent of DMSO control GFP [1] 92.8% | GFP response vs DMSO [2] 120% | percent response of DMSO control [3] 97.9% | GFP response vs DMSO [4] 80.9% | GFP response, % of DMSO [5] 90.1% | vesicle binding response [6] 177% | inhibition [7] 3.55% | superoxide response (% of plate) [8] 99.1% | aptamer binding inhibition [9] 5% | response [10] -3.92% | inhibition [11] -1.72% | response [12] 3.43% | binding (% of control) [13] 106% | efflux inhibition (fraction of control) [14] -0.17 | inhibition [15] 10% | differentiation response [16] -4.09%

Cc1ccc(C(=O)COC(=O)c2cnccn2)cc1[N+](=O)[O-]
inactive: percent of DMSO control GFP [1] 99.1% | GFP response vs DMSO [2] 99.6% | percent response of DMSO control [3] 110% | GFP response vs DMSO [4] 82% | GFP response, % of DMSO [5] 82.5% | vesicle binding response [6] 226% | inhibition [7] -18.2% | superoxide response (% of plate) [8] 97.6% | aptamer binding inhibition [9] 4% | response [10] -3.42% | inhibition [11] -6.78% | response [12] -1.08% | binding (% of control) [13] 103% | efflux inhibition (fraction of control) [14] 0.01 | inhibition [15] 12% | differentiation response [16] -21.6%
58.1%: double positive events [6]

COc1cc(SC)ccc1C(=O)NC(C)C
58.7%: double positive events [6]
inactive: percent of DMSO control GFP [1] 102% | GFP response vs DMSO [2] 101% | percent response of DMSO control [3] 99.6% | GFP response vs DMSO [4] 101% | GFP response, % of DMSO [5] 94.9% | vesicle binding response [6] 171% | inhibition [7] -9.98% | superoxide response (% of plate) [8] 97.8% | aptamer binding inhibition [9] -1% | response [10] -0.58% | inhibition [11] -4.67% | response [12] 1.52% | binding (% of control) [13] 101% | efflux inhibition (fraction of control) [14] -0.13 | inhibition [15] 6% | differentiation response [16] -21.6%

CC12CCC(C(=O)NCc3ccccn3)(OC1=O)C2(C)C (stereo not given)
61.8%: double positive events [6]
inactive: percent of DMSO control GFP [1] 102% | GFP response vs DMSO [2] 103% | percent response of DMSO control [3] 103% | GFP response vs DMSO [4] 98% | GFP response, % of DMSO [5] 103% | vesicle binding response [6] 167% | inhibition [7] 1.59% | superoxide response (% of plate) [8] 92.4% | aptamer binding inhibition [9] 0% | response [10] -3.72% | inhibition [11] 6.09% | response [12] -2.31% | binding (% of control) [13] 104% | efflux inhibition (fraction of control) [14] -0.24 | inhibition [15] 33% | differentiation response [16] 5.67%
